From PubChem BioAssay AID1851 (National Center for Advancing Translational Sciences (NCATS), 2009) come the findings set out here.

Hit rate of the full screen: of about 16,000 compounds, about 5,800 (36%) were called active. Roughly 23% stayed inconclusive and do not appear here. The list shows a part of the results. Unmarked numbers belong to inactive results. Calls come from the whole dose curve; as a rule, active = well fitted curve in the direction sought with a large enough effect; inconclusive = small, poorly fitted or top-dose-only effect, or effect the other way; inactive = no such curve, though single readings can be large or run the other way.

In general, AC50 refers to the concentration at which the activity in the assay is half-maximal.
% is set by controls: 0 for no effect and ±100 for the full control effect.

For the assay, the target named is Cytochrome P450 2C19 (Homo sapiens) (UniProt P33261). Put plainly: Cytochrome panel assay with activity outcomes. The settings on record: recombinant CYP, pro-luciferin dealkylation, luminescence, p450-cyp2c19; series mostly up to 57.1 µM; activity, negative = inhibition: at the top concentration.
Sequence of Cytochrome P450 2C19 (Homo sapiens) (P33261 whole entry, looked up): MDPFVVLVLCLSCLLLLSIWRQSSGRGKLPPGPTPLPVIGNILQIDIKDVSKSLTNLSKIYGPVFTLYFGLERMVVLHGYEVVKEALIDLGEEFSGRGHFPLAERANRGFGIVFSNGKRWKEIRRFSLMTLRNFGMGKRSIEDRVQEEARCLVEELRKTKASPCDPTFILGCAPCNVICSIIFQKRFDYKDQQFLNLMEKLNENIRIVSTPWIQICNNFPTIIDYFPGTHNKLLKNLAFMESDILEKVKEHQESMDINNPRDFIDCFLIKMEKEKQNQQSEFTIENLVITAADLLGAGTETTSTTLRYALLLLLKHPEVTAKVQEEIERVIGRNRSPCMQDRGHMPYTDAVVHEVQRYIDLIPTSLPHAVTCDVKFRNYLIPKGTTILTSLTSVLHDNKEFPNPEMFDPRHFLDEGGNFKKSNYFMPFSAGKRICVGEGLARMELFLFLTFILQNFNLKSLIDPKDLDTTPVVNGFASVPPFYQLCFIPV
Consider `O=C1NCC2=C1C(c1ccc(Br)cc1)Nc1ccccc1N2` (configuration not stated), for which the AC50 was 8.91 µM (active).
Regarding `O=C(Nc1ccc(S(=O)(=O)N2CCCC2)cc1)c1ccc(CN2CCOCC2)cc1`, the “activity, negative = inhibition” value is -61.3%.
With `COc1cccc(N2CCN(C(=O)Nc3ccc4c(c3)NC(=O)CO4)CC2)c1`, the “activity, negative = inhibition” value is -26.8%.
Consider `CC(=O)Nc1ccc(C2=NN(CC#N)C(=O)SC2)cc1`, for which the “activity, negative = inhibition” value is -35.8%.
In the case of `CCCCNC(=O)CCC(=O)Nc1ccc2nc(N3CCOCC3)cc(C)c2c1`, the half-maximal activity concentration (AC50) is 25.1 µM (active).
Consider `CC(C)NCCCOc1ccc(Cl)cc1Br`, for which the AC50 was 8.91 µM (active).
Consider `Cc1ccccc1/C=C1\OC(=O)c2ccccc21`, for which the half-maximal activity concentration (AC50) is 7.94 µM (active).
Take `c1ccc2sc(SCN(C3CCCCC3)C3CCCCC3)nc2c1`: the activity, negative = inhibition is -38.6% [at 11.4 µM].
On to `COC(=O)C(Cc1ccc(OC(=O)c2ccc(Cl)cc2)cc1)N1Cc2ccccc2C1=O` (configuration not stated), for which the half-maximal activity concentration (AC50) is 2.82 µM (active).
Regarding `Cc1noc(C)c1C(=O)N1CCC2(CCCN(C(c3ccccc3)c3ccccc3)C2)CC1`, the “activity, negative = inhibition” value was -32.8%.
For the molecule `COc1ccc(NC(=O)N2CCC3(CC2)CCN(S(=O)(=O)c2ccccc2)CC3)cc1`, the “activity, negative = inhibition” value is -14.2%.
Still for that read-out and setting: the same measure for `C[C@H](c1ccccc1)N1C(=O)[C@H]2[C@@H]3[C@H](O)[C@H](O)CC(=O)[C@H]3CC[C@H]2C1=O`: -0.855% [at 11.4 µM].
For `O=C(c1ccncc1)N1CCC2(CC1)CN(c1ccccc1)C2`, the AC50 was 0.316 µM (active).
For `Cc1n[nH]c(=O)nc1NCc1ccccc1Cl`, the AC50 is 28.2 µM (active).
As for `O=C1CC(c2cccc(F)c2)SC(N(c2ccccc2)c2ccccc2)=N1` (configuration not stated), the AC50 was 5.01 µM (active).
Consider `Cc1noc(NC(=O)Nc2ccccc2F)c1C#N`, for which the activity, negative = inhibition is -17.8% [at 11.4 µM].
Turning to `O=C(NOC(=O)c1cc(Br)ccc1Cl)c1cccs1`, the “activity, negative = inhibition” value is 22.5%.
For the molecule `Cn1cc(-c2nc3cncnc3n(C3CC3)c2=O)c2ccccc21`, the “activity, negative = inhibition” value is -6.89%.
Take `O=C(N/N=C/c1c(Nc2cccc(C(F)(F)F)c2)nc2ccccn2c1=O)c1ccccc1`: the AC50 was 7.08 µM (active).
`CC(=O)OC[C@@H]1O[C@H](C/C=N\OC[C@@H](O)COCc2ccco2)C=C[C@@H]1OC(C)=O`: the activity, negative = inhibition was 14.8% [at 11.4 µM].
As to `Cc1ccc(NC(=O)/C(=C\c2ccc([N+](=O)[O-])cc2)NC(=O)c2ccccc2)cc1`, the AC50 is 1.41 µM (active).
Same read-out and setting: under `Cc1ccc(S(=O)(=O)O[C@H]2C[C@@H](C(C)(C)C)CC[C@@H]2c2ccccc2)cc1` stands 3.16 µM (active).
Regarding `O=c1c(-c2cccc(Cl)c2)nc2cncnc2n1C1CC1`, the “activity, negative = inhibition” value was -21.7%.
The same measure, in the same setting: the same measure for `CN1CCC(N(C)C(=O)CCc2nc3ccccc3c(=O)[nH]2)CC1`: 11.4%.
For the molecule `CCOC(=O)c1sc(N(Cc2ccccc2)C(=O)CN2C(=O)CN(C)C2=O)nc1C`, the concentration at half-maximal activity (AC50) is 15.8 µM (active).
As to `COCCn1c(C)cc(C2=NNC(=Nc3ccc(F)cc3)SC2)c1C`, the half-maximal activity concentration (AC50) was 6.31 µM (active).
On the same count and under the same terms, under `CC(Oc1ccc(-c2ccccc2)c(F)c1)c1ccn(S(=O)(=O)c2ccc(Cl)cc2)n1` (configuration not stated) stands 3.55 µM (active).
On to `Cc1noc(NS(=O)(=O)c2ccc(NC(=O)c3ccc(Br)o3)cc2)c1C`, for which the “activity, negative = inhibition” value is -25.5%.
Turning to `C=CC(=O)NC(C)(C)Cc1ccccc1`, the concentration at half-maximal activity (AC50) is 14.1 µM (active).
The same measure, in the same setting: under `COC(=O)N1CCC2(CCCN(Cc3nccs3)C2)CC1` stands 20 µM (active).
In the case of `OCCN(CO)CO`, the activity, negative = inhibition is 0.957% [at 11.4 µM].
As to `CCOC(=O)Cc1cc(=O)n2[nH]c(C)c(C#N)c2n1`, the “activity, negative = inhibition” value was 31.1%.
As for `C=CCNc1sc(C(=O)c2ccccc2)c(N)c1C#N`, the half-maximal activity concentration (AC50) is 6.31 µM (active).
The same measure, in the same setting: under `N#Cc1ccc(-c2ccc(F)cc2)nc1Oc1ccc(Cl)c(Cl)c1` stands 3.55 µM (active); under `COc1ccc(-c2cc(C3CCN(c4cc(Cl)nc(N)n4)CC3)[nH]n2)cc1`, 3.16 µM (active).
Take `O=C(c1ccco1)N1CCC2(CCCN(c3ccccc3)C2)CC1`: the “activity, negative = inhibition” value was -4.32%.
Still for that read-out and setting: under `FC(F)(F)c1cc(CN2CC3(CCNCC3)C2)cc(C(F)(F)F)c1` stands 10.5%.
For `COC(=O)c1cc(OC)c(OC)cc1NC(=O)CSc1ccc(C)cc1`, the half-maximal activity concentration (AC50) is 1.78 µM (active).
The same measure, in the same setting: the same measure for `CCOC(=O)C(C)CC(C)C(=O)N1CCOCCN(C(=O)C(C)CC(C)C(=O)OCC)CCOCC1` (configuration not stated): 10 µM (active); for `CCCn1c(N)c(C(=O)CSc2nc(C)cs2)c(=O)n(C)c1=O`: 10 µM (active).
With `N#Cc1c[nH]n2c(=O)c3c(nc12)CCCC3`, the “activity, negative = inhibition” value was -4.58%.
On to `COc1ccc(-n2c(=O)c(-c3cccc(C#N)c3)nc3cnc(N4CCNCC4)nc32)cc1`, for which the “activity, negative = inhibition” value is -21.4%.
On the same count and under the same terms, under `Clc1ccc(Cl)c(SCCCN2CCNCC2)c1` stands 11.4% [at 11.4 µM].
Still for that read-out and setting: the same measure for `COCCNc1ccnc(-c2c(C)noc2C)n1`: -17.2%.
Consider `O=S(=O)(c1ccccc1)N1CN2CN(C1)CN(S(=O)(=O)c1ccccc1)C2`, for which the activity, negative = inhibition was -18.2% [at 11.4 µM].
`CC1=Nc2ccccc2/C1=C\c1nc(-c2ccc(C(F)(F)F)cc2)oc1O`: the AC50 was 14.1 µM (active).
The same measure, in the same setting: the same measure for `O=C(Cc1ccccc1)N/N=C/c1ccccc1OCc1ccc(Cl)cc1`: 4.47 µM (active).
